Assay results taken from PubChem BioAssay AID686971 (National Center for Advancing Translational Sciences (NCATS), 2013).
Among all 360,000 compounds or so, about 7,500 (2.1%) were called active. A call without a number means that no potency is given here. Roughly 8% stayed inconclusive and do not appear here. This excerpt belongs to a sample that is enriched for actives. Unmarked numbers belong to inactive results. Calls come from the whole dose curve; as a rule, active = well fitted cell-killing curve with a large enough effect; inconclusive = small, poorly fitted or top-dose-only effect, or effect the other way, or another doubt; inactive = no such curve, though single readings can be large or run the other way.

test: qHTS for induction of synthetic lethality in tumor cells producing 2HG: qHTS for the HT-1080-IDH1KD cell line; conditions: HT-1080 IDH1 knockdown viability, ATP luminescence, 48 h; series mostly up to 46.1 µM
Excerpt: Unbiased genomic sequencing for 22 glioma genomes found recurrent mutation of IDH1 on chromosome 2q33, a gene encoding the cytosolic isoform of IIDH1 associated with the tri-carboxylic acid cycle (TCA) that catalyzes the oxidative decarboxylation of isocitrate, yielding alpha-ketoglutarate and CO2 via NADP+ to NADPH conversion. Subsequent studies confirmed the recurrent IDH mutations in up to 70% of secondary gliomas and in 10% of AML cases. In addition, the somatic mutation of cancer-associated IDH1 is a point mutation resulting in various amino-acid substituents at Arginine132 (IDH1 R132), a key residue found in the enzyme's active site that when mutated, results in the loss-of-function in metabolizing isocitrate but confers a gain-of-function to produce the oncometabolite 2-hydroxyglutarate (2HG). This in effect defines IDH1 as an oncogene and provides an extraordinary opportunity to discover chemical probes against mutant IDH1 that may translate into much needed new therapies for glioma and AML patients.
This assay aims to perform a synthetic-lethal screen for chemical probes specific for 2HG-producing tumor cells using matched paired cell lines (1) HT-1080-NT fibrosarcoma cell line that overproduces 2HG and (2) HT-1080-IDH1KD cell line which has IDH1 expression knocked-down. Desirable compounds are toxic to the NT fibrosarcoma cell line but not to the IDH1KD cell line. The data in this AID corresponds to the results of the qHTS against the HT-1080 IDH1KD cell line.
[1] Dang L, Jin S, Su SM. IDH mutations in glioma and acute myeloid leukemia. Trends of Mol Med. 2010; 16(9): 387-97.
[2] Dang L et al. Cancer-associated IDH1 mutations produce 2-hydroxyglutarate. Nature. 2010; 465(7300):966.
Molecular Libraries Probe Production Centers Network [MLPCN]
NIH Chemical Genomics Center [NCGC]
Assay Submitter (PI): Lenny Dang Ph.D., Agios Pharmaceuticals
Suspensions of trypsinized HT-1080-IDH1KD cells were dispensed into white, tissue culture-treated, solid 1536-well plates at 5uL/well (750 cells/well final concentration) in RPMI medium supplemented with 5% FBS. Plates were incubated at 37 degrees C for 2 hours, after which 23 nL of compounds or DMSO were delivered to each well using a pin tool. Plates were then incubated at 37 degrees C for an additional 48 hours. CellTiter-Glo viability reagent (Promega) was dispensed into wells (2.5uL/well) and incubated at room temperature for 10 minutes. The plates were measured on a PerkinElmer ViewLux plate reader for luminescent signal (clear filter, 1 sec exp.). DMSO-treated control wells and media-only (no cells) control wells were used to normalize %Activity of identified toxic compounds; DMSO-treated wells corresponded to 0%Activity (100% viability), while media-only controls were used to normalize 100%Activity (0% viability). To minimize variability between cell lines, both HT-1080-NT and HT-1080-IDH1KD lines were dispensed and treated with identical compound series in single batches.
Concentration-response curves were fitted to the signals arising from the resulting luminescence. The concentration-effect curves were then classified based on curve quality (r2), response magnitude and degree of measured activity, and compounds were subsequently categorized based on their curve class.
Potency is the fitted concentration of half-maximal effect.

Compound | Potency | activity, negative = toxicity
CC(C)(C)NC(=O)NC(=O)COC(=O)Cc1ccc(Cl)cc1Cl | inactive | 
CCC(C)CN1C(=O)CN(S(C)(=O)=O)CC1(C)C(=O)Nc1ccc2c(c1)OCCO2 (stereo unspecified) | inactive | 
COc1ccccc1CN1CCN(C(c2ccccc2)c2ccccc2)CC1 | inactive | 
Cc1cccc2cc3c(N)c(C(=O)N4CCCc5ccccc54)sc3nc12 | 2.31 µM (active) | 
COc1ccc(CNC2CCCCC2)cc1 | inactive | 
COc1cc(OC)cc(C2=Cc3ccccc3C(CC(=O)c3ccco3)N2c2ccc(-c3cnc(OC)nc3)cc2)c1 (stereo unspecified) | inactive | 
Cn1cc(C(=O)c2ccc(Cl)cc2Cl)cc1C(=O)NN | inactive | 
CCOC(=O)c1cnn2c(SC)ncnc12 | inactive | 
CC[n+]1cc(C)ccc1/C=C/c1ccc(N(C)C)cc1 | 7.31 µM (active) | 
Cc1ccccc1C1=N/C(=C/c2cccnc2)C(=O)O1 | inactive | 
Cc1cc(NC(=O)CCC(=O)N(c2cccc(F)c2)C(C(=O)NC2CCCC2)c2ccncc2)no1 (stereo unspecified) | inactive | 
COc1ccc(C(=O)Nc2ccccc2C(=O)N2CCN(c3ccccc3)CC2)cc1 | inactive | 
CCCCCCCCn1c2c(c(=N)c3c1CCC3)CCCC2 | 8.2 µM (active) | 
COc1ccc(OC)c(S(=O)(=O)n2c([N+](=O)[O-])cnc2C)c1 | inactive | 
COc1ccc(/C=N/NC(=O)C2CC2)c(OC)c1OC | inactive | 
CCC(C)N(C(=O)CSc1nnnn1-c1ccccc1OC)C1CCS(=O)(=O)C1 (stereo unspecified) | inactive | 
Cc1ccc(S(=O)(=O)N2CCN(c3ncnc4ccccc34)CC2)cc1 | inactive | 
CCC(C)(C)c1ccc(OCC(=O)N(C)C)c(C(C)(C)CC)c1 | 20.6 µM (active) | 
COc1ccc(C(=O)C(OP(=O)(OC)OC)c2ccccc2OC)cc1 (stereo unspecified) | inactive | 
O=C(CC[C@H]1O[C@@H](n2ccc(=O)[nH]c2=O)[C@H](O)[C@@H]1O)N[C@H](Cc1ccccc1)C(=O)NCc1ccco1 | inactive | 
CCOc1cccc(=O)c2c(C)n(CC3CCCO3)c(C)c12 (stereo unspecified) | inactive | 
O=C1NC[C@H](CCCCN2C[C@H](Cc3ccc(O)cc3)N(CC3CCCCC3)C(=O)C2=O)N(CCc2ccccc2)C1=O | inactive | 
CCn1c(C(O)c2cc(OC)ccc2OC)nc2ccccc21 (stereo unspecified) | inactive | 
CCc1ccc(C2C(C#N)=C(N)Oc3n[nH]c(CC(=O)OC)c32)cc1 (stereo unspecified) | inactive | 

Compound | Potency | activity, negative = toxicity
O=[N+]([O-])c1ccc(C=NN=Cc2ccc([N+](=O)[O-])cc2)cc1 | inactive | 
Cc1[nH]c2ccccc2c1C(=O)COC(=O)c1c(-c2ccccc2)noc1C | 23.1 µM (active) | 
CN1CCN(C2Cc3ccc(Cl)cc3Sc3ccc(F)cc32)CC1 (stereo unspecified) | 13 µM (active) | 
O=C(CSc1nnc(-c2ccccn2)n1-c1ccccc1)Nc1ccc2c(c1)OCO2 | 23.1 µM (active) | 
CC(=O)c1ccc(Oc2cc(C)nc(-n3nc(C)cc3C)n2)cc1 | 4.61 µM (active) | 
COc1ccc(C2CC(c3cccc(OC)c3)=NN2c2ccc(S(N)(=O)=O)cc2)cc1 (stereo unspecified) | 16.4 µM (active) | 
CCOC(=O)C1CCCN(C(=O)/C=C/c2ccc(OC)cc2)C1 (stereo unspecified) | inactive | 
CCOC(=O)c1c(NC(=O)COC(=O)c2ccc(S(=O)(=O)C(F)F)cc2)sc(C(=O)N(C)C)c1C | inactive | 
CCCCNC(=O)OC1CC2CC1[C@H]1CCCCN1C2=O (stereo partly specified) | 25.9 µM (active) | 
CC(C)Nc1nc(NCCOc2ccccc2Cl)c2sccc2n1 | 16.4 µM (active) | 
CCN1CCN(c2cc3nc(C)n(Cc4ccccc4)c(=O)c3cc2NC(=O)c2ccccc2F)CC1 | 20.6 µM (active) | 
CCN(CC)c1ccc(NC(=O)c2ccc(Cl)nc2)cc1 | 7.31 µM (active) | 
CC(=O)Nc1c(-c2ccc(C)cc2)nc2ccc(Cl)cn12 | inactive | 
CC(=O)N/N=C(\C)c1ccc(Br)cc1Br | inactive | 
CN(C)C(CNC(=O)c1cc2ccccc2o1)c1ccccc1 (stereo unspecified) | inactive | 
CC(=N\NC(=O)c1cc(Br)ccc1O)/C(=N/O)C(=O)Nc1ccccc1 | 16.4 µM (active) | 
NC1=CC(=O)C(=O)c2cccnc21 | 11.6 µM (active) | 
O=c1cc(CN2CCCCCCC2)c2c(ccc3ccccc32)o1 | inactive | 
CCOc1ccc(OCc2ccc(C(=O)Nc3cccc(C)n3)o2)cc1 |  | 2.75% [at 9.24 µM]
Cc1oc2c(F)c(F)c(F)c(F)c2c1S(=O)(=O)Nc1cccc(C(F)(F)F)c1 | 18.4 µM (active) | 
COc1ccc(OCCCC(=O)Oc2ccc(OC)cc2)cc1 | inactive | 
N#Cc1cccc(NC(=O)c2cc(C3CCCCN3C(=O)CCc3ccccc3)on2)c1 (stereo unspecified) | inactive | 
OC[C@@H]1CN(Cc2ccc(-c3ccccc3)cc2)C[C@H](n2cnc3c(NC4CCCC4)ncnc32)O1 | 20.6 µM (active) | 
Nc1nonc1-c1nc2ccccc2n1Cc1ccc(F)cc1 | inactive | 

Compound | Potency | activity, negative = toxicity
Clc1ccc(CN2CCN(/N=C/c3cccnc3)CC2)cc1 | inactive | 
O=C(N=C1SC2CS(=O)(=O)CC2N1Cc1ccccc1)c1ccccc1 (stereo unspecified) | inactive | 
Cc1cc(NC(=O)CCC(=O)N(c2ccccc2)C(C(=O)NC2CCCC2)c2ccncc2)no1 (stereo unspecified) | inactive | 
CC(C)N1C(=O)c2ccccc2NC(=O)C1C(=O)NCc1cccs1 (stereo unspecified) | inactive | 
c1coc(CNc2ncnc3ccccc23)c1 | 20.6 µM (active) | 
O=C(NNC(=O)C1CCC1)c1ccccc1 | inactive | 
COc1cccc(/C=N/Nc2ncc(C(F)(F)F)cc2Cl)c1O | 9.2 µM (active) | 
Clc1cccc(N=C2NN=C(c3ccc4c(c3)OCCO4)CS2)c1 | 7.94 µM (active) | 
N#CCCN(C(=O)Nc1ccc(Cl)c(Cl)c1)C1CCCCC1 | inactive | 
NNC(=O)c1nnn(-c2nonc2N)c1CN1CCCC1 | inactive | 
C/C(=N/Nc1ccc(Cl)cc1)c1cnnc(-c2ccccc2)n1 | inactive | 
Brc1ccc(-c2noc(-c3ccccc3)n2)o1 | inactive | 
C/C(=N/NC(=O)CCc1ccccc1)c1ccco1 | inactive | 
Cc1ccc(S(=O)(=O)Oc2ccc(/C=N/NC(=O)c3ccncc3)cc2)cc1 | inactive | 
CCOC(=O)c1cc2cc(OC)ccc2n1C1CCN(C)CC1 | inactive | 
CCOc1ccc(NC(=O)c2nc(SCC)ncc2Cl)cc1 | inactive | 
O=C(NCc1cccc(C(F)(F)F)c1)c1ccc2sc(COCCO)nc2c1 | inactive | 
COC(=O)c1ccc(COc2ccc(/C=N/NC(=O)C(=O)Nc3ccc(OC)cc3)cc2OC)o1 | inactive | 
CC1(C(=O)Nc2cccc3cccnc23)CCN1C(=O)CCC1CCCC1 (stereo unspecified) | inactive | 
COc1ccc(CN2C(=O)C(CC(=O)NCCN3CCOCC3)CC(C(=O)N(C(C)C)C(C)C)=C2C)cc1 (stereo unspecified) | inactive | 
Cc1cc(C)c2cc(C#N)c(N3CCNCC3)nc2c1 | inactive | 
CC(OC(=O)c1cccc(S(=O)(=O)N2CCOCC2)c1)C(=O)NCC1CCCCC1 (stereo unspecified) | inactive | 
Cc1cc(Br)cn2c(Cc3ccsc3)c(-c3ccc(C#N)cc3)nc12 | inactive | 
Cc1ccc(C(=O)Nc2ccc(NC(=O)c3cccs3)cc2)c(C)c1 | 16.4 µM (active) | 

Compound | Potency | activity, negative = toxicity
Cc1ccc(C(=O)Nc2ncccc2C)cc1S(=O)(=O)N1CCOCC1 | inactive | 
O=C(NCc1ccccc1Cl)c1csc([C@@H]2O[C@H](CO)[C@@H](O)[C@H]2O)n1 | inactive | 
O=C(O)C1=C(C(=O)O)C2CCC1C2 | inactive | 
Cc1ccc(S(=O)(=O)N2CCCCC2)cc1NC(=O)CCNC(=O)c1ccccc1Cl | inactive | 
O=[N+]([O-])c1ccccc1/C=C/CN1CCC(O)CC1 | inactive | 
C[C@H]1CN(c2ccc(Br)cc2)C(=O)[C@@H]1CC(=O)Nc1ccc(Br)cc1 | inactive | 
CNc1cc(-c2c(OC)cccc2OC)ncn1 | inactive | 
Cc1c(CCO)c(=O)n(-c2ccccc2)n1S(=O)(=O)c1ccc(F)cc1 | inactive | 
Cc1ccc(S(=O)(=O)N(Cc2cccc([N+](=O)[O-])c2)C(=O)N2CCN(C)CC2)cc1 | inactive | 
Cc1cccc(CNC(=O)c2sc(=O)n(Cc3ccccc3C)c2C)c1 | inactive | 
CCN1C(=O)[C@@H]2[C@@H]3CN(S(=O)(=O)c4ccccc4C)[C@@H](c4ccc(Cl)cc4)[C@@H]3C(=O)C[C@@H]2C1=O | inactive | 
COc1ccc(Br)c(Cn2c(C)c(C(=O)NCc3cccs3)sc2=O)c1 | inactive | 
Cc1ccc(C(=O)OCC(=O)NC2CCCCCCC2)cc1C | inactive | 
CCCCCCN1C[C@H](O)[C@@H](n2cc(C3CC3)nn2)C[C@@H]1c1ccc(Cl)cc1 | inactive | 
COc1cccc(NC(=O)C2(C)CCN2Cc2ccccc2Cl)c1 (stereo unspecified) | inactive | 
CCOC(=O)N1C(=O)C[C@](Sc2ccc(C)cc2)(C(=O)OC)[C@H]1c1ccccc1 | inactive | 
COc1cccc(C(=O)Nc2nnc(S(=O)(=O)N3CCCCC3)s2)c1 | inactive | 
CCn1c(SCC(=O)Nc2ccc3c(c2)OCCO3)nnc1-c1ccncc1 | inactive | 
CCCCC(O)C1=C[N+](=O)CC=C1 (stereo unspecified) | inactive | 
COc1cccc(-c2ccc3c(c2)N(Cc2ccccc2OC)C(=O)C(C)S3)c1 (stereo unspecified) | inactive | 
COc1ccc(NC2CCCN(C(=O)c3ccccc3-c3ncc[nH]3)C2)cc1 (stereo unspecified) | inactive | 
CCOC(=O)C1CCCN(C(=O)c2cc(-c3cccs3)oc2C)CC1 (stereo unspecified) | inactive | 
Nc1nc2ncccn2c1-c1ccccc1 | inactive | 
CC1(C(=O)NS(=O)(=O)c2ccccc2Cl)CCN1C(=O)c1cccc(F)c1 (stereo unspecified) | inactive | 
